Results taken from PubChem BioAssay AID1159580 (chemical genetic matrix, 2015).
Out of some 5,500 compounds screened, about 2,000 (36%) were called active. Inconclusive results (about 18%) are left out. The list shows a part of the results. Unmarked numbers belong to inactive results. No stated cut-off is given here; in the data, active means normalized growth mostly below about 0.91 (no sharp cut-off); inconclusive means no clear call, values can overlap the other calls; inactive means mostly above about 0.92.

Experiment: chemical genetic growth profiling, strain panel (AID 1159580);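 further: tested at 20 µM; growth read once vehicle control cultures reached saturation at 30 °C; 1 = growth at the plate median or of vehicle wells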
Conditions: S. cerevisiae deletion strains, growth OD

Cc1ccc(S(=O)(=O)NC(=O)Nc2ccc(Sc3ccccc3)nc2Sc2ccccc2)cc1
normalized growth (locus YAR019C, strain CDC15, stronger effect = lower value): 0.984 | normalized growth (locus YBL105C, strain PKC1, stronger effect = lower value): 0.967 | normalized growth (locus YBR135W, strain CKS1, stronger effect = lower value): 0.968 | normalized growth (locus YBR136W, strain MEC1, stronger effect = lower value): 0.972 | normalized growth (locus YBR160W, strain CDC28, stronger effect = lower value): 0.969 | normalized growth (locus YDL017W, strain CDC7, stronger effect = lower value): 0.974 | normalized growth (locus YDL028C, strain MPS1, stronger effect = lower value): 0.974 | normalized growth (locus YDL101C, strain DUN1, stronger effect = lower value): 0.983 | normalized growth (locus YDL108W, strain KIN28, stronger effect = lower value): 0.966 | normalized growth (locus YDL132W, strain cdc53, stronger effect = lower value): 0.956 | normalized growth (locus YDL214C, strain PRR2, stronger effect = lower value): 0.927 | normalized growth (locus YDR052C, strain DBF4, stronger effect = lower value): 0.978 | normalized growth (locus YDR054C, strain cdc34, stronger effect = lower value): 0.969 | normalized growth (locus YDR226W, strain ADK1, stronger effect = lower value): 0.977 | normalized growth (locus YDR477W, strain SNF1, stronger effect = lower value): 0.936 | normalized growth (locus YER123W, strain YCK3, stronger effect = lower value): 0.976 | normalized growth (locus YER133W, strain GLC7, stronger effect = lower value): 0.961 | normalized growth (locus YFL009W, strain cdc4, stronger effect = lower value): 0.957 | normalized growth (locus YFL029C, strain CAK1, stronger effect = lower value): 0.979 | normalized growth (locus YFR003C, strain YPI1, stronger effect = lower value): 0.969 | normalized growth (locus YFR019W, strain FAB1, stronger effect = lower value): 0.993 | normalized growth (locus YFR028C, strain CDC14, stronger effect = lower value): 0.974 | normalized growth (locus YGR040W, strain KSS1, stronger effect = lower value): 0.942 | normalized growth (locus YGR052W, strain FMP48, stronger effect = lower value): 0.982 | normalized growth (locus YGR092W, strain DBF2, stronger effect = lower value): 0.913 | normalized growth (locus YHR030C, strain SLT2, stronger effect = lower value): 0.745 (active) | normalized growth (locus YHR079C, strain IRE1, stronger effect = lower value): 0.948 | normalized growth (locus YHR082C, strain KSP1, stronger effect = lower value): 1.03 | normalized growth (locus YHR205W, strain SCH9, stronger effect = lower value): 0.946 | normalized growth (locus YIL147C, strain SLN1, stronger effect = lower value): 0.977 | normalized growth (locus YJL095W, strain BCK1, stronger effect = lower value): 0.933 | normalized growth (locus YJL128C, strain PBS2, stronger effect = lower value): 0.967 | normalized growth (locus YJL157C, strain FAR1, stronger effect = lower value): 0.97 | normalized growth (locus YJR016C, strain ILV3, stronger effect = lower value): 0.98 | normalized growth (locus YJR066W, strain TOR1 (second series), stronger effect = lower value): 0.967 | normalized growth (locus YJR066W, strain TOR1, stronger effect = lower value): 0.95 | normalized growth (locus YKL048C, strain ELM1, stronger effect = lower value): 0.97 | normalized growth (locus YKL067W, strain YNK1, stronger effect = lower value): 0.914 | normalized growth (locus YKL101W, strain HSL1, stronger effect = lower value): 0.957 | normalized growth (locus YKL193C, strain SDS22, stronger effect = lower value): 0.972 | normalized growth (locus YKL203C, strain TOR2, stronger effect = lower value): 1.04 | normalized growth (locus YLR113W, strain HOG1, stronger effect = lower value): 0.885 | normalized growth (locus YLR133W, strain CKI1, stronger effect = lower value): 0.954 | normalized growth (locus YLR403W, strain SFP1, stronger effect = lower value): 0.999 | normalized growth (locus YML070W, strain DAK1, stronger effect = lower value): 0.972 | normalized growth (locus YMR001C, strain CDC5, stronger effect = lower value): 0.971 | normalized growth (locus YMR205C, strain PFK2 (second series), stronger effect = lower value): 0.944 | normalized growth (locus YMR277W, strain FCP1, stronger effect = lower value): 0.965 | normalized growth (locus YNL006W, strain LST8, stronger effect = lower value): 0.968 | normalized growth (locus YNL020C, strain ARK1, stronger effect = lower value): 0.949 | normalized growth (locus YNL161W, strain CBK1, stronger effect = lower value): 0.973 | normalized growth (locus YNL183C, strain NPR1, stronger effect = lower value): 0.969 | normalized growth (locus YNL207W, strain RIO2, stronger effect = lower value): 0.966 | normalized growth (locus YNL222W, strain SSU72, stronger effect = lower value): 0.948 | normalized growth (locus YNL307C, strain MCK1 (second series), stronger effect = lower value): 0.945 | normalized growth (locus YOL078W, strain AVO1, stronger effect = lower value): 0.966 | normalized growth (locus YOL136C, strain PFK27, stronger effect = lower value): 0.972 | normalized growth (locus YOR061W, strain CKA2, stronger effect = lower value): 0.938 | normalized growth (locus YOR119C, strain RIO1, stronger effect = lower value): 0.98 | normalized growth (locus YOR231W, strain MKK1, stronger effect = lower value): 0.976 | normalized growth (locus YOR329C, strain SCD5, stronger effect = lower value): 0.977 | normalized growth (locus YPL031C, strain PHO85, stronger effect = lower value): 0.94 | normalized growth (locus YPL153C, strain RAD53, stronger effect = lower value): 0.946 | normalized growth (locus YPL204W, strain HRR25, stronger effect = lower value): 0.934 | normalized growth (locus YPL209C, strain IPL1, stronger effect = lower value): 0.976 | normalized growth (locus YPL256C, strain CLN2, stronger effect = lower value): 0.955 | normalized growth (locus YPR025C, strain CCL1, stronger effect = lower value): 0.97 | normalized growth (locus YPR106W, strain ISR1, stronger effect = lower value): 0.979 | normalized growth (locus YPR111W, strain DBF20, stronger effect = lower value): 0.954 | normalized growth (strain NNK1, stronger effect = lower value): 0.974 | normalized growth (strain TSCII, stronger effect = lower value): 0.963
